Results filed as inconclusive are left out. Calls of active or inactive are those of the source. Unless noted, calls come from the whole dose curve; as a rule, active = well fitted curve in the direction sought with a large enough effect; inconclusive = small, poorly fitted or top-dose-only effect, or another doubt; inactive = no such curve, though single readings can be large; an effect the other way counts as inactive or inconclusive.
Experiments:
[1] = qHTS assay for measurement of the activity of small molecule inhibitors on Zika virus induced Caspase-3 activity in human iPSC derived neural progenitor cells (hNPCs) (AID 1224857); note: nearly all actives have a fitted effect of over 65% in size
How it was run: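 Caspase-3/7 induction by a 6-hour ZIKV infection was quantified with a luminescent Caspase-Glo 3/7 reagent incubated 30 minutes at room temperature. Compounds were preincubated with hNPCs for 1 hour; inhibition was calculated against uninfected and infected control wells.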

[2] = qHTS assay for measurement of the activity of small molecule inhibitors on Zika virus induced Caspase-3 activity in human astrocytoma cells (AID 1224859)
How it was run: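 In SNB-19 cells plated at 250 cells/well and grown 16-20 h, compounds were applied 1 h before ZIKV (2 FFU/cell). Six hours later caspase-3/7 luminescence was recorded.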

[3] = target: Atrial natriuretic peptide receptor 1 (Homo sapiens) (UniProt P16066); experiment: Natriuretic polypeptide receptor (hNpr1) antagonism - Pilot screen (AID 1347049; calls by dose curve;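 note: agonist-evoked cGMP luminescence read 20 min after hNppA addition; series mostly up to about 58 µM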)
Sequence of Atrial natriuretic peptide receptor 1 (Homo sapiens) (P16066 whole entry, looked up): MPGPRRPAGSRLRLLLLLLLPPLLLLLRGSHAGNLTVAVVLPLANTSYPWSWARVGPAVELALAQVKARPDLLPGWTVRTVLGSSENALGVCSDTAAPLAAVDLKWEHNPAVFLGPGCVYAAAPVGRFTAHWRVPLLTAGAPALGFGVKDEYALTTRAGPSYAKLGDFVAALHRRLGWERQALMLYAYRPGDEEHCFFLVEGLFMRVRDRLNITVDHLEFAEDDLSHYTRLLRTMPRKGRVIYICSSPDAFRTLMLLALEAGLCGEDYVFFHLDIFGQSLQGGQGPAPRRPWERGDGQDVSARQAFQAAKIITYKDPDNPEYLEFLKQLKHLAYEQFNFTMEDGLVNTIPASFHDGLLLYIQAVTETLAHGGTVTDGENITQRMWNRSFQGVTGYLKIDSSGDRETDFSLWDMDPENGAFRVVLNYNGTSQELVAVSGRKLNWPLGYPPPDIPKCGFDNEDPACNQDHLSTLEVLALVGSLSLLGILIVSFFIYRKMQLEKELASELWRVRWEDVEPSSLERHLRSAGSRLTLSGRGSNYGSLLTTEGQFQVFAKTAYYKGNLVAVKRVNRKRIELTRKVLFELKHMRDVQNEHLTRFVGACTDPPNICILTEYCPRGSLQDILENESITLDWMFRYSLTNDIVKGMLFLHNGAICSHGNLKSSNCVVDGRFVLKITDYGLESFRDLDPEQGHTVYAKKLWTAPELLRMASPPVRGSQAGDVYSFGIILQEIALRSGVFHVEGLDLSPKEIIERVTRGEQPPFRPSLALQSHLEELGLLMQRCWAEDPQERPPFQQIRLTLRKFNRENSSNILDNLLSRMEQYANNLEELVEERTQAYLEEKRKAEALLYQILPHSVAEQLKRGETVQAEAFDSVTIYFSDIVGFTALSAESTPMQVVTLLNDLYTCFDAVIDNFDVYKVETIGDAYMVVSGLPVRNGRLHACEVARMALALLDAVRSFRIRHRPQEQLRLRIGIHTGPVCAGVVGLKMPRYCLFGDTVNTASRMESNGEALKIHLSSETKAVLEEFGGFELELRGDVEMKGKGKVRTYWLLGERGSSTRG
How it was run: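 Readout is cGMP-driven firefly luciferase luminescence in HEK293 cells carrying hNpr1 and a PDE5-domain GloSensor, read before and 20 min after 0.1 nM hNppA stimulation. Cells had 2% substrate reagent for 2 h and test compound for 30 min.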

[4] = target: Atrial natriuretic peptide receptor 2 (Homo sapiens) (UniProt P20594); experiment: Natriuretic polypeptide receptor (hNpr2) antagonism - Pilot subtype selectivity assay (AID 1347050; calls by dose curve)
Sequence of Atrial natriuretic peptide receptor 2 (Homo sapiens) (P20594 whole entry, looked up): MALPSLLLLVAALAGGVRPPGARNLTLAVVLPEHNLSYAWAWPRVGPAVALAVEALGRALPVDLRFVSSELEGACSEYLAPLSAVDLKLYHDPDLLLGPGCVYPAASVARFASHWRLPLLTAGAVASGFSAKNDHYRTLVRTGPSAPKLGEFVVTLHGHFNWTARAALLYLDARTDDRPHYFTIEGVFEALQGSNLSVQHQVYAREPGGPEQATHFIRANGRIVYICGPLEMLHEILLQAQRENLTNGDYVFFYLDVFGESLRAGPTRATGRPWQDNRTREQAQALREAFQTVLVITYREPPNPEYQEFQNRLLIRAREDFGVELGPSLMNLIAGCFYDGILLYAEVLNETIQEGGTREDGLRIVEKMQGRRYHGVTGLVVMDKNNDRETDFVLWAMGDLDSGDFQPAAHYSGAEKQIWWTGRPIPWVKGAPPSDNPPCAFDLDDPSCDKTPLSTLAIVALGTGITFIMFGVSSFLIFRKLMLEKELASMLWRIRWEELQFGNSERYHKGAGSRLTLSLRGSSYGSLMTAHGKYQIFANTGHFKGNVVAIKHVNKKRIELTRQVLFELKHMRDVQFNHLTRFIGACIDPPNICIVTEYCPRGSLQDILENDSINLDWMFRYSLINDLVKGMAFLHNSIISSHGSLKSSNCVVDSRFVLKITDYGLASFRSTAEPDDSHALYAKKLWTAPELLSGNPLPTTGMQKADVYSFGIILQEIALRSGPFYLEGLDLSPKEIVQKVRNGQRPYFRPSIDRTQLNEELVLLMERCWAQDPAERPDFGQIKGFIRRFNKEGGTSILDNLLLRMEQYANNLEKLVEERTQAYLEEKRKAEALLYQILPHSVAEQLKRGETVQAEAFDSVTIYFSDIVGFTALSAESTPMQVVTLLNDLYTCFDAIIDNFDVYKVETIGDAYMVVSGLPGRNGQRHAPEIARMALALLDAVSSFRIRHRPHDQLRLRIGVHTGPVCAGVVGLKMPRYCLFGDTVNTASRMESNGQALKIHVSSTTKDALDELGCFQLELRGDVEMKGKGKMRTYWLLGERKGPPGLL
How it was run: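 Pilot selectivity screen against hNpr2: HEK293 cGMP-sensor cells are treated with LOPAC1280 compounds, then with hNppC peptide at 1 nM final. The cGMP-driven luminescence change over 20 min at room temperature is the read-out.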

[5] = NS1 protein of Zika virus - qHTS assay to identify small molecule inhibitors in human HEK 293 cells (AID 1347053); note: series mostly up to about 46 µM; nearly all actives have a fitted effect of over 55% in size
How it was run: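 HEK 293 cells, seeded 20 h at 37 C, were pretreated with compound 1 h, then infected with ZIKV MR766 (MOI = 0.5) for 24 h. NS1 was read by TR-FRET with two anti-NS1 antibodies, normalized to uninfected and infected wells.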

[6] = target: T1, Tyrosine-protein phosphatase non-receptor type substrate 1 (Homo sapiens) + Leukocyte surface antigen CD47 (Homo sapiens) (UniProt P78324+Q08722); experiment: CD47-SIRPalpha protein protein interaction - LANCE assay qHTS validation (AID 1347057; active = well fitted curve in the direction sought with a large enough effect in the signal ratio, with a control signal flat, not every such curve was filed as active; the % refers to the signal ratio; note: series mostly up to about 38 µM)
T1 sequence (P78324 whole entry, looked up): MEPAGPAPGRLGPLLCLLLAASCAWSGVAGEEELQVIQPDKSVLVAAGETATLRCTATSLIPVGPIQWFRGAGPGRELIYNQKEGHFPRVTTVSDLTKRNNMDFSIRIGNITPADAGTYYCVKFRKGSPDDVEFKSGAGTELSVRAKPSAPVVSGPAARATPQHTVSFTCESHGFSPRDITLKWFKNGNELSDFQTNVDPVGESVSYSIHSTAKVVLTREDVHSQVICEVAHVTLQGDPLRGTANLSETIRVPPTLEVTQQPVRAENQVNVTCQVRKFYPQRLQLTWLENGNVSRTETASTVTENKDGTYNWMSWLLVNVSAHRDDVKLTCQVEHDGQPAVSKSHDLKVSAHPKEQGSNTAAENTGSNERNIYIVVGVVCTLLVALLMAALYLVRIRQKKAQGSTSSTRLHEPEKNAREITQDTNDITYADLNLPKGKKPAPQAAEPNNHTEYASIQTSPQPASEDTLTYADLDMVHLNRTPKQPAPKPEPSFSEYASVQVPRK
T1 sequence (Q08722 whole entry, looked up): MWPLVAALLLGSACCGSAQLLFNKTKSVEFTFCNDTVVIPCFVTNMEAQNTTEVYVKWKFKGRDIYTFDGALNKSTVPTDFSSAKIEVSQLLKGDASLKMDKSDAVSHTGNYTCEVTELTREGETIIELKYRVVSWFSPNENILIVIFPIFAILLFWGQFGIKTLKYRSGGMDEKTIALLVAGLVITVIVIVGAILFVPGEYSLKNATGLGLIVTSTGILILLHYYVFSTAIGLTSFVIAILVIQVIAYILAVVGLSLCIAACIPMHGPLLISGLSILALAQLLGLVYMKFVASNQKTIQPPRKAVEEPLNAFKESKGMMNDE
How it was run: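 First, His-tagged CD47 and Eu-labelled anti-His antibody met the compound for 30 min; next, site-specifically biotinylated SIRPalpha was added for 30 min; finally streptavidin-APC was added before reading the TR-FRET ratio.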

[7] = target: T1, Tyrosine-protein phosphatase non-receptor type substrate 1 (Homo sapiens) + Leukocyte surface antigen CD47 (Homo sapiens); experiment: CD47-SIRPalpha protein protein interaction - HTRF assay qHTS validation (AID 1347058; active = well fitted curve in the direction sought with a large enough effect in the signal ratio, not every such curve was filed as active; the % refers to the signal ratio;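 note: recombinant soluble extracellular CD47 with His tag and biotinylated SIRPalpha domains; series mostly up to about 38 µM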)
How it was run: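 TR-FRET read (Ch1/Ch2 ratio) of soluble extracellular CD47 and Avi-biotinylated SIRPalpha domains in PBS pH 7.4 with 0.05% IGEPAL; 7-point compound titration. Sequential 30 min room-temperature steps; non-biotinylated SIRPalpha as control inhibitor.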

[8] = target: T1, Tyrosine-protein phosphatase non-receptor type substrate 1 (Homo sapiens) + Leukocyte surface antigen CD47 (Homo sapiens); experiment: CD47-SIRPalpha protein protein interaction - Alpha assay qHTS validation (AID 1347059);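 note: bead proximity luminescence from CD47 binding SIRPalpha after compound preincubation with SIRPalpha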
How it was run: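 Binding is measured by AlphaScreen proximity: Ni-NTA acceptor beads capture His-CD47, streptavidin donor beads capture biotin-SIRPalpha. Each of three additions (SIRPalpha with compound, CD47, beads) incubates 30 min at room temperature protected from light.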

[9] = target: Parathyroid hormone/parathyroid hormone-related peptide receptor (Homo sapiens) (UniProt Q03431); experiment: qHTS for PTHR1 Agonists: Optimization Screen against the NCGC LOPAC library (AID 1347079);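 note: GloSensor cAMP luminescence in HEK-293 GP2 cells expressing human PTHR1 with IBMX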
Sequence of Parathyroid hormone/parathyroid hormone-related peptide receptor (Homo sapiens) (Q03431 whole entry, looked up): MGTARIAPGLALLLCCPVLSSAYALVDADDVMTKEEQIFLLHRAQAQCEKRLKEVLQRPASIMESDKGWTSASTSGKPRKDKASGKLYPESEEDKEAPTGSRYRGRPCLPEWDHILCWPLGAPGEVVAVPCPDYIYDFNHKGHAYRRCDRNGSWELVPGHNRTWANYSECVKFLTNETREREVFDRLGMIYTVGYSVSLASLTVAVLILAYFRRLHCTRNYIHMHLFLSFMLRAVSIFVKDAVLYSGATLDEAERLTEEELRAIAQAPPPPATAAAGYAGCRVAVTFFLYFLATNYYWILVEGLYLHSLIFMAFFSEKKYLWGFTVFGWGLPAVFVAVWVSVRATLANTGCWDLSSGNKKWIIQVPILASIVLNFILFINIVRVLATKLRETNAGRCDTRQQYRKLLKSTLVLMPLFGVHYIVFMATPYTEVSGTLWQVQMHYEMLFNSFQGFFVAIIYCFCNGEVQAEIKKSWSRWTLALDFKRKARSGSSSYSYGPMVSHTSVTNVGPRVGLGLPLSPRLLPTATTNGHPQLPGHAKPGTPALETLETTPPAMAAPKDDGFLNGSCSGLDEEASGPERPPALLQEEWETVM
How it was run: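 Compounds were tested across a qHTS titration. PTHR1-expressing GP2 cells report cAMP rises via GloSensor luminescence after 1 hr compound exposure at 37C with IBMX present.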

Measured: Potency

Nc1nc(Cl)nc2c1ncn2[C@@H]1O[C@H](CO)C(O)[C@H]1O (some centres not stated)
inactive: [1]

CCCCC#Cc1nc(NC)c2ncn([C@@H]3O[C@H](CO)[C@@H](O)C3O)c2n1 (some centres not stated)
inactive: [1]

OC[C@H]1O[C@@H](n2cnc3c(NC4CCCC4)ncnc32)[C@H](O)C1O (some centres not stated)
inactive: [1]

C[C@H](Cc1ccccc1)Nc1ncnc2c1ncn2[C@@H]1O[C@H](CO)C(O)[C@H]1O (some centres not stated)
inactive: [1]

O=C(O)CCCC[C@@H]1CCSS1
inactive: [1] | [2] | [3] | [4]

N=c1ccn2c(n1)O[C@H]1C(O)[C@@H](CO)O[C@H]12 (some centres not stated)
inactive: [1]

C=C[C@H]1CN2CC[C@@H]1C[C@H]2[C@H](O)c1ccnc2ccc(OC)cc12
inactive: [1]

c1ccc(-c2ccccn2)nc1
inactive: [1] | [2] | [3] | [4] | [5]

NCC1OC(OC2C(O)[C@@H](OC3C(O)C(N)CC(N)C3OC3OC(CO)C(O)C(O)C3N)O[C@@H]2CO)C(N)C(O)C1O (some centres not stated)
inactive: [1]

Nc1nc(SCc2ccc([N+](=O)[O-])cc2)c2ncn([C@@H]3O[C@H](CO)C(O)[C@H]3O)c2n1 (some centres not stated)
inactive: [1]

O=C1NC(=O)c2c1c(-c1ccccc1)cc1[nH]c3ccc(O)cc3c21
inactive: [1]

CCC(CO)Nc1nc(NCc2ccccc2)c2ncn(C(C)C)c2n1 (configuration not stated)
inactive: [1]

CC(C)NC[C@H](O)COc1cccc2[nH]ccc12
inactive: all assays above

CC(C)NCC(O)COc1cccc2ccccc12 (configuration not stated)
inactive: all assays above

C=C/C(C)=C/[C@@]1(C)SC(=O)C(C)=C1O
inactive: [1]

CC[C@@H](C)[C@H]1O[C@]2(CC[C@@H]1C)C[C@@H]1C[C@@H](C/C=C(\C)[C@@H](O[C@H]3C[C@H](OC)[C@@H](O[C@H]4C[C@H](OC)[C@@H](O)[C@H](C)O4)[C@H](C)O3)[C@@H](C)/C=C/C=C3\CO[C@@H]4[C@H](O)C(C)=C[C@@H](C(=O)O1)[C@]34O)O2
inactive: [1]

NO
inactive: [1] | [2] | [3] | [4] | [5]

NC(=O)C1=CN(C2OC(COP(=O)(O)OP(=O)(O)OC[C@H]3O[C@@H](n4cnc5c(N)ncnc54)[C@H](OP(=O)(O)O)C3O)C(O)C2O)C=CC1 (some centres not stated)
inactive: [1]

C[N+](C)(C)CCOP(=O)(O)OP(=O)([O-])OC[C@H]1O[C@@H](n2ccc(N)nc2=O)[C@H](O)C1O (some centres not stated)
inactive: [1]

COC(=O)c1c(C)[nH]c(C)c1C(=O)c1ccccc1Cc1ccccc1
inactive: all assays above

CCCN(CC1CC1)c1nc(C)nc(Nc2c(Cl)cc(Cl)cc2Cl)c1Cl
not listed: [9]
inactive: all other assays above

OCC1O[C@H]([S-])C(O)[C@@H](O)[C@@H]1O.[Au+] (some centres not stated)
inactive: [1]

O=C1CN(/N=C/c2ccc(-c3ccc([N+](=O)[O-])cc3)o2)C(=O)N1
inactive: [1]

O=[N+]([O-])c1ccc(CSc2ncnc3c2ncn3[C@@H]2O[C@H](CO)C(O)[C@H]2O)cc1 (some centres not stated)
inactive: [1]

CCCCCCCC/C=C\CCCCCCCC(=O)NCCO
inactive: all assays above

CNC(=O)[C@H]1O[C@@H](n2cnc3c(NCc4ccc(N)cc4)ncnc32)[C@H](O)C1O (some centres not stated)
inactive: [1]

CNc1ncnc2c1ncn2[C@@H]1O[C@H](CO)C(O)[C@H]1O (some centres not stated)
inactive: [1]

Nc1ncnc2c1ncn2[C@@H]1O[C@H](CO)C(O)[C@H]1O (some centres not stated)
inactive: [1]

Nc1nc(Nc2ccccc2)nc2c1ncn2[C@@H]1O[C@H](CO)C(O)[C@H]1O (some centres not stated)
inactive: [1]

O=C(CCCCCN1CCN(c2ccccc2-c2ccccc2)CC1)NC1CCCc2ccccc21 (configuration not stated)
not listed: [9]
inactive: all other assays above

O=C(/C=C/c1ccc(O)c(O)c1)OCCc1ccccc1
inactive: all assays above

CC(C)(C)NCC(O)COc1nsnc1N1CCOCC1 (configuration not stated)
inactive: [1]

Brc1c(Br)c(Br)c2n[nH]nc2c1Br
inactive: all assays above

Nc1ccn([C@@H]2O[C@H](CO)[C@@H](O)[C@@H]2O)c(=O)n1
inactive: [1]

CC(C)(C=O)Cc1cc(C(C)(C)C)c(O)c(C(C)(C)C)c1
not listed: [9]
inactive: all other assays above

CNC(=O)[C@H]1O[C@@H](n2cnc3c(NCc4cccc(I)c4)ncnc32)[C@H](O)C1O (some centres not stated)
inactive: [1]

Fc1ccc(C(OCCCc2cnc[nH]2)c2ccc(F)cc2)cc1
not listed: [5] | [8]
inactive: all other assays above

CCCCCCCCc1ccc(-c2ccc(C(=O)O)cc2)cc1
not listed: [6] | [7] | [8]
inactive: all other assays above

NCCCS(=O)(=O)O
inactive: all assays above

Oc1ccccc1O
not listed: [6] | [7] | [8]
inactive: all other assays above

O=c1[nH]c2cc([N+](=O)[O-])c([N+](=O)[O-])cc2[nH]c1=O
not listed: [7]
inactive: all other assays above

— PubChem BioAssay (NCATS)
